# Data from ChEMBL document CHEMBL2218924, “A broad activity screen in support of a chemogenomic map for kinase signalling research and drug discovery” (Biochem J, 2013).
# Columns and labels:
# [1] = molecular target: Death-associated protein kinase 1 (Homo sapiens) (UniProt P53355); conditions: at 1 µM
# [2] = molecular target: Death-associated protein kinase 2 (Homo sapiens) (UniProt Q9UIK4); conditions: at 1 µM
# [3] = molecular target: Death-associated protein kinase 2 (Homo sapiens) (UniProt Q9UIK4); conditions: at 10 µM
# [4] = molecular target: T1, Serine/threonine-protein kinase DCLK2 (Homo sapiens) (UniProt Q8N568); conditions: at 1 µM
# T1 sequence (whole entry): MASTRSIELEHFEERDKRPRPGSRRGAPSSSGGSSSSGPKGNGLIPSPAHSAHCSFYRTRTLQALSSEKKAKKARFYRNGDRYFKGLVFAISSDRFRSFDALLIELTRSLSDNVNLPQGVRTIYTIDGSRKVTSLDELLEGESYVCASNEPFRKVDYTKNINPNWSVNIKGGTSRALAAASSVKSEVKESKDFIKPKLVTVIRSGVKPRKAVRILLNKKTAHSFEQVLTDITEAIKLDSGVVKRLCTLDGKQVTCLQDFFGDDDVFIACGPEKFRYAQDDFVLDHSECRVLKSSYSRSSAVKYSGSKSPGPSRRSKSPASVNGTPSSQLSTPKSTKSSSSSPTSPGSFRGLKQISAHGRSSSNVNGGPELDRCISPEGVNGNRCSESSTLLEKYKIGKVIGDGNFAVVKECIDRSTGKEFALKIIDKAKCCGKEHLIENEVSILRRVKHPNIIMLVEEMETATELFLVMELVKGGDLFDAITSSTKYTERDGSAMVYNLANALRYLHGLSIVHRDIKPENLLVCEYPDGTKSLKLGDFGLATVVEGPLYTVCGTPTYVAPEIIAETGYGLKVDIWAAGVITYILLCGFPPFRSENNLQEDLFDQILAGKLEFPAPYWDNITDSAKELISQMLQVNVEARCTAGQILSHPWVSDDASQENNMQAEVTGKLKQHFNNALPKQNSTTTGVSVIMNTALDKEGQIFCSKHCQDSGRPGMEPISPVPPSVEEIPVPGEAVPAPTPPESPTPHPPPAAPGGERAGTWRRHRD
# [5] = molecular target: T2, Discoidin domain-containing receptor 2 (Homo sapiens) (UniProt Q16832); conditions: at 1 µM
# T2 sequence (whole entry): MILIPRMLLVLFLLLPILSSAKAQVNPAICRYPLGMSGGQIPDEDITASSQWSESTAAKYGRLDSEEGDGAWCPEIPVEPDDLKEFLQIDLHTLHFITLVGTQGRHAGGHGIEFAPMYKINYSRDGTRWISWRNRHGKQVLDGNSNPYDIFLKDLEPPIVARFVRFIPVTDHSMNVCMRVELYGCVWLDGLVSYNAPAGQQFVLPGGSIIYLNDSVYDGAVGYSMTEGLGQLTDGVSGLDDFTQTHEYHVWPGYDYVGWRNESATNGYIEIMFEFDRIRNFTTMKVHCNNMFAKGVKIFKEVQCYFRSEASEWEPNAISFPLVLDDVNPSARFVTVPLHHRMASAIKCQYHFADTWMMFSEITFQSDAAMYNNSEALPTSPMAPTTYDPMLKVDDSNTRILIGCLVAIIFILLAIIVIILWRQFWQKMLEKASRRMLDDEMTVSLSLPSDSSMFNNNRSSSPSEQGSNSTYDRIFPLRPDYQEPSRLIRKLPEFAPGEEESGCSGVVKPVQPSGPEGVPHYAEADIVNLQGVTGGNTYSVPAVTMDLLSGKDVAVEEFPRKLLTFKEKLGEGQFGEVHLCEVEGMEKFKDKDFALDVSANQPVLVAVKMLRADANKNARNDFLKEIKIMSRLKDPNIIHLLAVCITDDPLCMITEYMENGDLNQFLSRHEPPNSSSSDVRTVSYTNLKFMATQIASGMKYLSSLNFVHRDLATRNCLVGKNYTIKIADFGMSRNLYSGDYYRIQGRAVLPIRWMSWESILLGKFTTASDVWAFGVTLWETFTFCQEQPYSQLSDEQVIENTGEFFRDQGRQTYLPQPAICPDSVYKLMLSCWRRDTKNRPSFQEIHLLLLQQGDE
# [6] = molecular target: T3, Myotonin-protein kinase (Homo sapiens) (UniProt Q09013); conditions: at 1 µM
# T3 sequence (whole entry): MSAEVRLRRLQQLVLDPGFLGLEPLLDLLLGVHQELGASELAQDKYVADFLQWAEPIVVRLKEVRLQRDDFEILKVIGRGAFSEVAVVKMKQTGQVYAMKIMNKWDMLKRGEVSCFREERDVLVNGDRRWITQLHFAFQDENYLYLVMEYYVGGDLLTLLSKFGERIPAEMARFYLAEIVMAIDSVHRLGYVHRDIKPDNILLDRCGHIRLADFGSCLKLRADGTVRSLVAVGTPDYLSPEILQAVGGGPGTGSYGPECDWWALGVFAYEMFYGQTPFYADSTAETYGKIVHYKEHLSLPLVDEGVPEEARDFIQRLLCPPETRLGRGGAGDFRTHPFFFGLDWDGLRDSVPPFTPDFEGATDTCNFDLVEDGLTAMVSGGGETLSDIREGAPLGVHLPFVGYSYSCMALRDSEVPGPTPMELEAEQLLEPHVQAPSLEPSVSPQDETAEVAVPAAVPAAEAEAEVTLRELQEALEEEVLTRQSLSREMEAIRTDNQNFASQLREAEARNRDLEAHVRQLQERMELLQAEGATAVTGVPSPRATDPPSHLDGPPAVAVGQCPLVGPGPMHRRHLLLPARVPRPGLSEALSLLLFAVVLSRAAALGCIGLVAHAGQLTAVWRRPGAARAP
# [7] = molecular target: T3, Myotonin-protein kinase (Homo sapiens); conditions: at 10 µM
# [8] = molecular target: Death-associated protein kinase 1 (Homo sapiens) (UniProt P53355); conditions: at 10 µM
# [9] = molecular target: T1, Serine/threonine-protein kinase DCLK2 (Homo sapiens); conditions: at 10 µM
# [10] = molecular target: T2, Discoidin domain-containing receptor 2 (Homo sapiens); conditions: at 10 µM
# Chain of Death-associated protein kinase 1 (Homo sapiens) (P53355 whole entry, looked up): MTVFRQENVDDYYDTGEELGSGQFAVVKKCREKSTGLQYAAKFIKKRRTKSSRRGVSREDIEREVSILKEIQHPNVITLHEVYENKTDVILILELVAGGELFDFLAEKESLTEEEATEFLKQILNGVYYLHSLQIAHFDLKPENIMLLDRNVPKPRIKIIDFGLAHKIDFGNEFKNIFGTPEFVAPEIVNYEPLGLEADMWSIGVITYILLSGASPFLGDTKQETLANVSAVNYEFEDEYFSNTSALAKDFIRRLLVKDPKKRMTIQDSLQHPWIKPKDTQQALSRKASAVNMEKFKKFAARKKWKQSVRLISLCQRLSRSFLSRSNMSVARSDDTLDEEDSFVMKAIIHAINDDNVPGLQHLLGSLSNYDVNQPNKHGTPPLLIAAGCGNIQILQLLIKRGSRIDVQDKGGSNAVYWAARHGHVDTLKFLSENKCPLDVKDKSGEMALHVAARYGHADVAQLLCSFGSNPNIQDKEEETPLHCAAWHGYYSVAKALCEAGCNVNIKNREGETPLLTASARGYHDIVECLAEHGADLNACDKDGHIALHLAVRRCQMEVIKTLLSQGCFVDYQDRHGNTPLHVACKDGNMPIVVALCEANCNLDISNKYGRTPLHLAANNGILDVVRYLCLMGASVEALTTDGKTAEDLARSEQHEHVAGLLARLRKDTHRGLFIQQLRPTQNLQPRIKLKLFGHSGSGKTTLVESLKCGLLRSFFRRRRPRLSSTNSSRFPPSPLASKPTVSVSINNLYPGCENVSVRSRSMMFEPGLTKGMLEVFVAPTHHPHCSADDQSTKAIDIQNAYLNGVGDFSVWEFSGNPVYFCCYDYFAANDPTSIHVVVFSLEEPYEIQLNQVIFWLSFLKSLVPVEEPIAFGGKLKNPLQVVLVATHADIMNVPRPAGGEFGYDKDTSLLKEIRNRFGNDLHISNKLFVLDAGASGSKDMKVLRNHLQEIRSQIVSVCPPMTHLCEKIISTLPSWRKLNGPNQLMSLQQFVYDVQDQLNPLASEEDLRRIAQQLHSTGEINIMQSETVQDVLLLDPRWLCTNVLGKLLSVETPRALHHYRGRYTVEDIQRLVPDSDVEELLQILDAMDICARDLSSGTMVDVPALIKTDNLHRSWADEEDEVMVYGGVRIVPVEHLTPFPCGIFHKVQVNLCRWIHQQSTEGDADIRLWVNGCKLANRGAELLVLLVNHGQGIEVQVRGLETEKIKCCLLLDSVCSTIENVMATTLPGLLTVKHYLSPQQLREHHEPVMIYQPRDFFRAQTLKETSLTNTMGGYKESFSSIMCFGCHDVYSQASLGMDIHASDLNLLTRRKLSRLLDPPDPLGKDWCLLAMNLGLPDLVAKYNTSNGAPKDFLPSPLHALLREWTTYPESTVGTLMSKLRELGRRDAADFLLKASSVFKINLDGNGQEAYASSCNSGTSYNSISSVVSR
# Chain of Death-associated protein kinase 2 (Homo sapiens) (Q9UIK4 whole entry, looked up): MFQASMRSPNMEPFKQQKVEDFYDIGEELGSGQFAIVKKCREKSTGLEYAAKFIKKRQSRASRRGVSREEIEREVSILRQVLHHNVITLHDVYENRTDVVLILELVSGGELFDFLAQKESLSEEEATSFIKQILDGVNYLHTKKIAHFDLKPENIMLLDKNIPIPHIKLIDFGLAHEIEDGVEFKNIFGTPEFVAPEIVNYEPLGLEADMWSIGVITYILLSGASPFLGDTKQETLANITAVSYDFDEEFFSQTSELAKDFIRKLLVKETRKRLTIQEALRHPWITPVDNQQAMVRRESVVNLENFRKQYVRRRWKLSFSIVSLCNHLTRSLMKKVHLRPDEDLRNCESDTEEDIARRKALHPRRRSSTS
compound,measurement,setting,value
CC(C)(C)c1cc(C=C(C#N)C#N)cc(Br)c1O,residual activity,[1],101%
same,residual activity,[2],104%
same,residual activity,[3],103%
same,residual activity,[4],109%
same,residual activity,[5],115%
same,residual activity,[6],98%
same,residual activity,[7],107%
COc1ccc(Cl)cc1NC(=O)Nc1cc(C)nc2ccccc12,residual activity,[1],94%
COc1cc2ncnc(Nc3cccc(Cl)c3)c2cc1OC,residual activity,[1],104%
COc1ccc2c(c1)/C(=C/c1cnc[nH]1)C(=O)N2,residual activity,[1],100%
same,residual activity,[8],97%
same,residual activity,[3],51%
CCN(CC)CCNC(=O)c1c(C)[nH]c(/C=C2\C(=O)Nc3ccc(Cl)cc32)c1C,residual activity,[1],75%
CCc1nc(-c2ccc(OC)cc2)[nH]c1-c1ccncc1,residual activity,[1],101%
same,residual activity,[8],100%
O=c1[nH]c2ccccc2n1C1CCN(Cc2ccc(-c3nc4cc5[nH]cnc5cc4nc3-c3ccccc3)cc2)CC1,residual activity,[1],93%
same,residual activity,[8],95%
same,residual activity,[2],98%
same,residual activity,[3],78%
same,residual activity,[4],87%
same,residual activity,[9],98%
same,residual activity,[5],109%
same,residual activity,[10],85%
same,residual activity,[6],133%
same,residual activity,[7],143%
Oc1n[nH]c2nnc(-c3c(-c4ccccc4)nn4ccccc34)cc12,residual activity,[1],52%
COc1cc2ncnc(Nc3ccc(OCc4ccccc4)cc3)c2cc1OC,residual activity,[1],94%
same,residual activity,[8],100%
same,residual activity,[2],104%
same,residual activity,[3],112%
same,residual activity,[4],89%
same,residual activity,[9],112%
same,residual activity,[5],108%
same,residual activity,[10],93%
same,residual activity,[6],105%
same,residual activity,[7],103%
O=[N+]([O-])/C=C/c1ccc2c(c1)OCO2,residual activity,[1],85%
same,residual activity,[8],90%
same,residual activity,[2],95%
same,residual activity,[3],127%
same,residual activity,[4],63%
same,residual activity,[9],68%
same,residual activity,[5],100%
same,residual activity,[10],97%
same,residual activity,[6],137%
same,residual activity,[7],134%
CCn1cnc2c(Nc3cccc(Cl)c3)nc(N[C@@H]3CCCC[C@@H]3N)nc21,residual activity,[1],96%
same,residual activity,[8],85%
same,residual activity,[2],92%
same,residual activity,[3],76%
same,residual activity,[4],124%
same,residual activity,[9],67%
same,residual activity,[10],78%
same,residual activity,[6],123%
same,residual activity,[7],80%
CC(C)c1nn(-c2c(Cl)cccc2Cl)c2nc(Cc3ccc(OCCO)cc3)[nH]c(=O)c12,residual activity,[1],94%
COc1ccc(-c2cnc3c(-c4ccsc4)cnn3c2)cc1,residual activity,[1],97%
COc1cc(OC)c(/C=C2\C(=O)Nc3ccccc32)c(OC)c1,residual activity,[1],84%
same,residual activity,[8],81%
same,residual activity,[2],100%
same,residual activity,[3],95%
same,residual activity,[5],97%
same,residual activity,[10],90%
COc1cc2nccc(Oc3ccc(NC(=O)Nc4cc(C)on4)c(Cl)c3)c2cc1OC,residual activity,[1],105%
c1cc(-c2cnn3cc(-c4ccc(OCCN5CCCCC5)cc4)cnc23)ccn1,residual activity,[1],76%
same,residual activity,[8],84%
same,residual activity,[4],124%
same,residual activity,[9],76%
same,residual activity,[10],69%
same,residual activity,[7],80%
O=c1cc(N2CCNCC2)oc2c(-c3ccccc3)cccc12,residual activity,[1],96%
O=C1NC(=O)/C(=C\c2ccc3nccnc3c2)S1,residual activity,[1],87%
O=C1c2ccccc2-c2nc3nnnn3nc21,residual activity,[2],101%
same,residual activity,[3],114%
same,residual activity,[6],127%
same,residual activity,[7],148%
O=C1NC(=O)c2c1c1c3ccccc3n3c1c1c2c2ccccc2n1C1CCC3O1,residual activity,[1],49%
same,residual activity,[8],60%
same,residual activity,[2],54%
same,residual activity,[3],20%
same,residual activity,[5],77%
same,residual activity,[10],81%
CC(C)[C@H](CO)Nc1nc(Nc2cccc(Cl)c2)c2ncn(C(C)C)c2n1,residual activity,[1],87%
same,residual activity,[4],128%
same,residual activity,[9],139%
same,residual activity,[5],91%
same,residual activity,[10],92%
same,residual activity,[6],98%
same,residual activity,[7],89%
COC(=O)[C@@]1(O)C[C@H]2O[C@]1(C)n1c3ccccc3c3c4c(c5c6ccccc6n2c5c31)C(=O)NC4,residual activity,[1],48%
same,residual activity,[8],10%
same,residual activity,[2],12%
same,residual activity,[3],-3%
same,residual activity,[4],75%
same,residual activity,[9],41%
same,residual activity,[5],56%
same,residual activity,[10],17%
same,residual activity,[6],116%
same,residual activity,[7],65%
COc1ccc2c(c[n+](C)c3c4cc5c(cc4ccc23)OCO5)c1OC,residual activity,[1],94%
same,residual activity,[8],71%
same,residual activity,[2],99%
same,residual activity,[3],91%
same,residual activity,[4],98%
same,residual activity,[9],90%
same,residual activity,[6],111%
same,residual activity,[7],126%
O=C1NC(=O)C(c2cn(CCCO)c3ncccc23)=C1c1cnccn1,residual activity,[1],94%
COc1cc2ncc(-c3ccccc3)nc2cc1OC,residual activity,[1],87%
C[S+]([O-])c1ccc(-c2nc(-c3ccc(F)cc3)c(-c3ccncc3)[nH]2)cc1 (stereo not drawn),residual activity,[1],85%
same,residual activity,[8],84%
same,residual activity,[2],90%
same,residual activity,[3],103%
same,residual activity,[4],132%
same,residual activity,[9],111%
same,residual activity,[5],94%
same,residual activity,[10],46%
same,residual activity,[6],122%
same,residual activity,[7],102%
COc1cc2ncnc(Nc3ccc(O)c(Br)c3)c2cc1OC,residual activity,[1],88%
Cn1cc(/C=C2\C(=O)Nc3ccc(S(N)(=O)=O)cc32)c2ccccc21,residual activity,[1],94%
N/C(=N\[N+](=O)[O-])N/N=C\c1ccc(-c2cccc([N+](=O)[O-])c2)o1,residual activity,[1],93%
same,residual activity,[8],89%
same,residual activity,[5],100%
same,residual activity,[10],99%
same,residual activity,[6],98%
same,residual activity,[7],84%
O=C1Nc2ccc3ncsc3c2/C1=C/c1c[nH]cn1,residual activity,[1],85%
same,residual activity,[8],63%
same,residual activity,[2],71%
same,residual activity,[3],32%
same,residual activity,[4],55%
same,residual activity,[9],17%
same,residual activity,[5],113%
same,residual activity,[10],82%
same,residual activity,[6],120%
same,residual activity,[7],105%
Cc1ccc(NC2=CC(=O)c3sc(C)nc3C2=O)cc1,residual activity,[1],87%
